# Results filed as inconclusive are left out. Active and inactive are the calls of the source. Unless noted, calls follow the shape of the dose curve; as a rule, active = well fitted curve in the direction sought with a large enough effect; inconclusive = small, poorly fitted or top-dose-only effect, or another doubt; inactive = no such curve, though single readings can be large; an effect the other way counts as inactive or inconclusive.
# Legend:
# [1] = Quantitative High-Throughput drug screen in 47 multiple myeloma cell lines against the NCATS MIPE library collection: RPMI8226_ATCC cell viability assay (AID 1919871); also: nearly all actives have a fitted effect of over 30% in size; also: potency is read from the fitted curve at half-maximal effect
# Method in brief: (§1)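 Cells were exposed to library compounds for 48 hours, after which ATP was measured by CellTiter-Glo. Signal was taken as median relative luminescence units.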
# [2] = Quantitative High-Throughput drug screen in 47 multiple myeloma cell lines against the NCATS MIPE library collection: OPM2_DSMZ cell viability assay (AID 1919872); also: nearly all actives have a fitted effect of over 30% in size; also: potency is read from the fitted curve at half-maximal effect
# Method in brief: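 Inhibition of cell viability is measured here. Each line was plated at 500 cells per well, treated with MIPE 4.0 drugs, kept 48 hours at 37C, then assayed for ATP content by CellTiter-Glo luminescence.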
# [3] = Quantitative High-Throughput drug screen in 47 multiple myeloma cell lines against the NCATS MIPE library collection: KMS11_JCRBsus cell viability assay (AID 1919873); also: nearly all actives have a fitted effect of over 50% in size; also: potency is read from the fitted curve at half-maximal effect
# Method in brief: as §1
# [4] = Quantitative High-Throughput drug screen in 47 multiple myeloma cell lines against the NCATS MIPE library collection: KMS28BM_JCRB cell viability assay (AID 1919874); also: nearly all actives have a fitted effect of over 35% in size; also: potency is read from the fitted curve at half-maximal effect
# Method in brief: as §1
# [5] = qHTS drug screen for cell cycle checkpoint inhibitors in PARPi-resistant BRCA-mutant ovarian cancer cell lines. (AID 1963452; calls by dose curve); settings: PEO1/OlaR viability, CellTiter-Glo luminescence, 96 h, stronger effect = lower value
# Method in brief: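 PEO1, PEO4 and PEO1/OlaR ovarian cancer cells, 600 per well, exposed 96 h at 37C to a dilution series. Viability read by CellTiter-Glo luminescence, normalized to DMSO and empty wells; activity summarized as Z-AUC.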
# [6] = Quantitative High-Throughput drug screen in 47 multiple myeloma cell lines against the NCATS MIPE library collection: PCM6_Riken cell viability assay (AID 1919870); also: nearly all actives have a fitted effect of over 30% in size; also: potency is read from the fitted curve at half-maximal effect
# Method in brief: as §1
# [7] = qHTS for identification of novel therapeutic agents for treatment of microphthalmiaassociated transcription factor (MiT) renal cell carcinoma (RCC) (AID 1963991); settings: CellTiter-Glo, 48 h, stronger effect = lower value;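 also: curves scaled with 100% = DMSO viability and 0% = empty wells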
# Method in brief: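 UOK109/UOK124/UOK145 (TFE3 fusions, three partners); 500 cells/well; MIPE v4.0, 1912 cpds, 11 conc.; 48 h, 37 C; CellTiter-Glo, 15 min RT; lum. Norm.: DMSO 100%, empty 0%.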
# [8] = qHTS profiling for inhibitors of Plasmodium falciparum proliferation (AID 504749);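 also: 0% = DMSO vehicle and full inhibition = artemisinin control; nearly all actives have a fitted effect of over 60% in size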; settings: P. falciparum in erythrocytes, SYBR Green DNA, 72 h, at 28.7 µM (top of the series)
# Method in brief: (§2)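 Each compound contacts P. falciparum-infected red blood cells for 72 h at 37 C; lysis buffer (Tris, EDTA, saponin, Triton X, SYBR Green I) is added and fluorescence measured next morning; values normalized to controls.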
# 3D7 = test: as above; settings: P. falciparum in erythrocytes, SYBR Green DNA, 72 h; series mostly up to 28.7 µM
# Method in brief: as §2
# [9] = measured here: PEO1 parental Z-AUC
# [10] = TFE3-RCC UOK109 viability, measured here: UOK109 Z-AUC
# [11] = TFE3-RCC viability, measured here: UOK124 Z-AUC
# [12] = TFE3-RCC viability, measured here: UOK145 Z-AUC
compound,measurement,setting,value
Cc1nc(C(=O)NCC(=O)O)c(O)c2ccc(Oc3ccccc3)cc12,Potency,[1],inactive
same,Potency,[2],inactive
same,Potency,[3],inactive
same,Potency,[4],inactive
same,Z-AUC,[5],1.39 (inactive)
same,Z-AUC,[5]; [9],0.88
same,Z-AUC,[5]; measured here: PEO4 Z-AUC,0.853
Cc1cc(NC(=O)Nc2ccc(N(C)C)cc2)c2cc(F)cc(F)c2n1,Potency,[6],inactive
same,Potency,[4],inactive
same,Z-AUC,[5],-0.154 (inactive)
same,Z-AUC,[5]; [9],-0.66
same,Z-AUC,[5]; measured here: PEO4 Z-AUC,-0.472
same,z-score,[7]; [10],1.14
same,z-score,[7]; [11],0.89
same,z-score,[7]; [12],1.08
C[C@H](c1ccc(F)cc1CCCC(=O)O)N(c1cc(F)ccc1F)S(=O)(=O)c1ccc(Cl)cc1,Potency,[6],6.62 µM (active)
same,Potency,[4],16.6 µM (active)
same,Z-AUC,[5],-0.634 (inactive)
same,Z-AUC,[5]; [9],-0.271
same,Z-AUC,[5]; measured here: PEO4 Z-AUC,-0.797
same,z-score,[7]; [10],0.174
same,z-score,[7]; [11],-0.0423
same,z-score,[7]; [12],-0.497
O=C(CC12CC3CC(CC(C3)C1)C2)Nc1cccc2nc(NCCNCCO)ccc12,Potency,[6],7.43 µM (active)
same,Potency,[4],23.5 µM (active)
same,Z-AUC,[5],0.783 (inactive)
same,Z-AUC,[5]; [9],0.506
same,Z-AUC,[5]; measured here: PEO4 Z-AUC,0.728
CN(C)CCN(Cc1ccc(Cl)cc1)c1ccccn1,Potency,[1],inactive
same,Potency,[2],inactive
same,Potency,[3],inactive
same,Potency,[4],14.8 µM (active)
CN(C)CCN(C)C(=O)c1ccc(NC(=O)Nc2ccc(-c3nc(N4CCOCC4)c4ccn(CC(F)(F)F)c4n3)cc2)cc1,Potency,[1],0.0833 µM (active)
same,Potency,[2],0.187 µM (active)
same,Potency,[3],0.0372 µM (active)
same,Potency,[4],0.0148 µM (active)
same,Z-AUC,[5],-1.1 (inactive)
same,Z-AUC,[5]; [9],-1.35
same,Z-AUC,[5]; measured here: PEO4 Z-AUC,-1.82
COc1ccc2cc1Oc1ccc(cc1)C[C@H]1c3cc(c(OC)cc3CCN1C)Oc1c(OC)c(OC)cc3c1[C@H](C2)N(C)CC3,Potency,[1],6.62 µM (active)
same,Potency,[2],inactive
same,Potency,[3],14.8 µM (active)
NC(=O)c1ccc(N(C(N)=O)c2c(F)cccc2F)nc1-c1ccc(F)cc1F,Potency,[1],inactive
same,Potency,[2],inactive
same,Potency,[3],inactive
same,Potency,[4],inactive
same,Z-AUC,[5],-0.305 (inactive)
same,Z-AUC,[5]; [9],-0.387
same,Z-AUC,[5]; measured here: PEO4 Z-AUC,0.295
COc1ccc2c(c1)c(C1=C(c3c[nH]c4ccccc34)C(=O)NC1=O)cn2CCCN(C)C,Potency,[6],23.5 µM (active)
same,Potency,[3],23.5 µM (active)
same,Z-AUC,[5],-1.63 (inactive)
same,Z-AUC,[5]; [9],-0.951
same,Z-AUC,[5]; measured here: PEO4 Z-AUC,-1.4
O=S(=O)(O)c1ccc2cc(N=Nc3cc(S(=O)(=O)O)c4cccnc4c3O)ccc2c1,Potency,[1],16.6 µM (active)
same,Potency,[2],inactive
same,Potency,[4],1.87 µM (active)
same,Z-AUC,[5],0.327 (inactive)
same,Z-AUC,[5]; [9],-0.476
same,Z-AUC,[5]; measured here: PEO4 Z-AUC,0.158
COc1ccc(Cn2ccc3ccc(C(=O)NO)cc32)cc1,Potency,[1],inactive
same,Potency,[2],inactive
same,Potency,[4],inactive
same,Z-AUC,[5],1.36 (inactive)
same,Z-AUC,[5]; [9],1.01
same,Z-AUC,[5]; measured here: PEO4 Z-AUC,1
COc1ccnc(CS(=O)c2nc3ccc(OC(F)F)cc3[nH]2)c1OC (configuration not stated),Potency,[1],inactive
same,Potency,[2],inactive
same,Potency,[4],inactive
same,Z-AUC,[5],1.71 (inactive)
same,Z-AUC,[5]; [9],1.02
same,Z-AUC,[5]; measured here: PEO4 Z-AUC,1.19
same,"activity, negative = inhibition",[8]; parasite line A,-7.9% (inactive)
same,"activity, negative = inhibition",[8]; parasite line B,-10.6% (inactive)
same,Potency,3D7,inactive
Cc1cc(C(C)Nc2ccccc2)c2nc(N3CCOCC3)cc(=O)n2c1 (configuration not stated),Potency,[1],inactive
same,Potency,[2],inactive
same,Z-AUC,[5],0.744 (inactive)
same,Z-AUC,[5]; [9],1.25
same,Z-AUC,[5]; measured here: PEO4 Z-AUC,1.25
NC(=O)c1nnn(Cc2cc(Cl)c(C(=O)c3ccc(Cl)cc3)c(Cl)c2)c1N,Potency,[1],14.8 µM (active)
same,Potency,[3],16.6 µM (active)
O=c1[nH]c(=O)n([C@H]2C[C@@H](O)[C@@H](CO)O2)cc1C(F)(F)F,Potency,[1],3.72 µM (active)
same,Potency,[2],inactive
same,Potency,[4],9.35 µM (active)
CCNC(=O)Nc1ccc(Oc2ncnc(N)c2C=NOC)cc1Cl,Potency,[1],18.7 µM (active)
same,Potency,[3],9.35 µM (active)

# Reference: PubChem BioAssay (NCATS)
